Test results taken from PubChem BioAssay (Tox21).
Results filed as inconclusive are left out. Calls of active or inactive are those of the source. Calls follow the shape of the full dose curve.
% is scaled to controls: 0 for no effect and ±100 for the full control effect.

The compounds below were run against Beta-2 adrenergic receptor (Homo sapiens) (UniProt P07550) (assay: Adrenergic beta2 receptor (ADRB2) small molecule antagonists, cell-based qHTS assay (AID 1963592; also: nearly all actives have a fitted effect of over 50% in size)). Settings: CHO-ADRB2 cells, isoproterenol-stimulated cAMP HTRF ratio, 0.5 h; series mostly up to 92.4 µM; activity change, negative = inhibition: at the top concentration.
Beta-2 adrenergic receptor (Homo sapiens), sequence (P07550 whole entry, looked up): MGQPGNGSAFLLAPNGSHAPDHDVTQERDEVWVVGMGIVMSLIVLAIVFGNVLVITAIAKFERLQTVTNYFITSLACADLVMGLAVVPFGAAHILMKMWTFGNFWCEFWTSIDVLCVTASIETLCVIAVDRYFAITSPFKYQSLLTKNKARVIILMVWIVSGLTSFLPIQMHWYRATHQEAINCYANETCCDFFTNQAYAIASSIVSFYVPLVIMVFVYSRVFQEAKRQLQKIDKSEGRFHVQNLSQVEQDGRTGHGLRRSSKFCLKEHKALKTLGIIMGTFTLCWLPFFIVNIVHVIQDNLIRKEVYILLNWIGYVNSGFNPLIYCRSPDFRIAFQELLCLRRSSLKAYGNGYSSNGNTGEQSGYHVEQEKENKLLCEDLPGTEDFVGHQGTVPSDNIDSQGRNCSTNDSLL
Description: U.S. Tox21 Program National Center for Advancing Translational Sciences [NCATS] Division of Preclinical Innovation [DPI] U.S. Environmental Protection Agency [EPA] National Institutes of Environmental Health Sciences [NIEHS] National Toxicology Program [NTP] U.S. Food and Drug Administration [FDA] Tox21 Assay Overview: Beta adrenergic receptors (Beta-ARs) belong to the G-protein coupled receptor (GPCR) superfamily, includes three subtypes - beta1, beta2, and beta3. Beta1-AR is the predominant receptor subtype expressed in the heart, and beta2-AR is expressed in the kidney, lung, blood vessel and in the heart, and beta3 is found in the adipocytes. Beta1 and 2 ARs couple to Gs protein and elevate cyclic adenosine mono phosphate (cAMP), which activates protein kinase A and leads to the downstream signaling responsible for the physiological actions. Beta-AR agonists or antagonists are the most prescribed therapeutic agents for heart failure and asthma, and these were one of the first target receptors for the rational drug design. Tox21 10K compound library was screened using the cAMP-Gs dynamic assay (Cisbio Bioassays, Shelton, CT) to identify agonists/antagonists of the Gs-coupled human adrenergic, beta2 receptor (ADRB2) in the CHO-ADRB2 cell line (Codex BioSolutions, Inc. Gaithersburg, MD), which stably over-expresses ADRB2. The principle of cAMP-Gs dynamic assay is based on HTRF technology, which facilitates the fluorescence resonance energy transfer (FRET) between donor Europium cryptate and acceptor d2-labeled cAMP. The cAMP generated within cells competes with the red acceptor, d2-labled cAMP, for binding to the monoclonal anti-cAMP-cryptate (Europium donor). An increase in intracellular cAMP leads to the disruption of FRET signal, and the signal is inversely proportional to the cAMP concentration. Propranolol HCl (Sigma-Aldrich, St. Louis, MO) was used as a positive control in the screening.
Tox21 Assay Protocol Summary: CHO-ADRB2 cells were dispensed at 1,000/well in 4uL assay medium into white/solid 1536-well plates (Greiner Bio-One North America Inc., Monroe, NC) using a Multidrop Combi dispenser (ThermoFisher Scientific, Waltham, MA). The assay plates were incubated at 37C and 5% CO2 for an overnight (18-20hr). Then positive control and test compounds dissolved in DMSO were transferred to the assay plates at 23nL using a Pintool station (Wako, San Diego, CA). Following the compound and positive control transfer, 1uL agonist-stimulation mix containing 1nM Isoproterenol HCl, 100uM IBMX and 25uM Ro-20-1724 was added to each well of the assay plates using BioRAPTR Flying Reagent Dispenser (FRD, Beckman Coulter, Brea, CA). The assay plates were incubated at room temperature for 0.5hr. Then 2.5ul each d2-labled cAMP and anti-cAMP-cryptate solutions were added separately to each well of the assay plates using an FRD and the assay plates were incubated at room temperature for 1hr. The fluorescence signal was measured at two different wavelengths (665nm and 615nm) using an Envision plate reader (Perkin Elmer, Shelton, CT). Data were expressed as the ratio of 665 nm/615 nm.
With `CCCCCCCCCO` the “activity change, negative = inhibition” value was 10% (inactive).
`CSC(=O)c1cccc2nnsc12` was tested, and the “activity change, negative = inhibition” value was -12.4% (inactive).
In the case of `COC(OC)(C(=O)c1ccccc1)c1ccccc1`, the “activity change, negative = inhibition” value is reported as -13% (inactive).
For `CC(O)CN` (stereo not given), the “activity change, negative = inhibition” value was 1.88% (inactive).
`CCCCCC/C=C\CCCCCCCC(=O)O` was tested, and the “activity change, negative = inhibition” value was 1.52% (inactive).
For `c1ccc(-c2nc3ccccc3[nH]2)cc1`, the “activity change, negative = inhibition” value was -2.05% (inactive).
In the case of `CCCCOC(=O)c1ccccc1C(=O)OCC(CC)CCCC` (stereo not given), the “activity change, negative = inhibition” value is reported as -5.46% (inactive).
`C=C1CC[C@H](O)CC1=C/C=C1\CCC[C@]2(C)[C@@H]([C@H](C)/C=C/[C@H](C)C(C)C)CC[C@@H]12` was tested, and the Potency was “inactive”.
`Cc1ccc(O)c([C@H](CCN(C(C)C)C(C)C)c2ccccc2)c1` was tested, and the “activity change, negative = inhibition” value was -7.46% [at 42.5 µM] (inactive).
In the case of `Cc1cccc(Nc2ccccc2)c1`, the “activity change, negative = inhibition” value is reported as -7.32% (inactive).
In the case of `CC(C)CCCCCCOC(=O)C1CCCCC1C(=O)OCCCCCCC(C)C` (stereo not given), the “activity change, negative = inhibition” value is reported as -7.17% (inactive).
For `CC[C@]12CCCN3CCc4c(n(c5ccccc45)C(=O)C1)[C@@H]32`, the “activity change, negative = inhibition” value was 0.833% [at 42.5 µM] (inactive).
`O=C(c1ccccc1)C1CCC1` was tested, and the “activity change, negative = inhibition” value was -6.6% (inactive).
For `COC(C)CCO` (stereo not given), the “activity change, negative = inhibition” value was 1.7% (inactive).
With `CCCCCCOC(=O)CCCCCCCC(=O)OCCCCCC` the “activity change, negative = inhibition” value was -10.6% (inactive).
`COc1ccc2cc1Oc1ccc(cc1)C[C@H]1c3c(cc4c(c3Oc3cc5c(cc3OC)CCN(C)[C@@H]5C2)OCO4)CCN1C` was tested, and the “activity change, negative = inhibition” value was -22.7% [at 42.5 µM] (inactive).
In the case of `O=C(Cl)c1cc(Cl)cc(Cl)c1`, the “activity change, negative = inhibition” value is reported as -11.7% (inactive).
`O=C(CC(=O)C(F)(F)F)c1ccccc1` was tested, and the “activity change, negative = inhibition” value was -8.9% (inactive).
With `Oc1cccc(Nc2ccccc2)c1` the “activity change, negative = inhibition” value was -16.1% (inactive).
`COc1cc2c(cc1OC)-c1cc(=Nc3c(C)cc(C)cc3C)n(C)c(=O)n1CC2` was tested, and the “activity change, negative = inhibition” value was 0.995% [at 42.5 µM] (inactive).
`O=c1[nH]c(=O)n([C@H]2C[C@H](O)[C@@H](CO)O2)cc1C(F)(F)F` was tested, and the “activity change, negative = inhibition” value was 0.974% [at 42.5 µM] (inactive).
`O=[N+]([O-])c1ccc(O)cc1` was tested, and the Potency was “inactive”.
With `C=CC(=O)NC(C)(C)C` the “activity change, negative = inhibition” value was -1.52% (inactive).
In the case of `Nc1ccc(-c2ccc(F)cc2)cc1`, the “activity change, negative = inhibition” value is reported as -17.6% (inactive).
For `CCCCCc1ccc(O)cc1`, the “activity change, negative = inhibition” value was -21% (inactive).
With `CC1C2CC(CC2C2CCCC(O)C2)C1(C)C` (stereo not given) the “activity change, negative = inhibition” value was -6.85% (inactive).
With `CNCC[C@@H](Oc1ccccc1C)c1ccccc1` the “activity change, negative = inhibition” value was -7.55% [at 42.5 µM] (inactive).
In the case of `CCOC(=O)OC(C)OC(=O)[C@@H]1N2C(=O)[C@@H](NC(=O)[C@H](N)c3ccccc3)[C@H]2SC1(C)C` (stereo not given in full), the “activity change, negative = inhibition” value is reported as 0.667% [at 42.5 µM] (inactive).
`CCCCCCCCCCCCCCCC(=O)OCC` was tested, and the “activity change, negative = inhibition” value was 0.439% (inactive).
In the case of `CCc1ccc2c(c1)C(=O)c1ccccc1C2=O`, the “activity change, negative = inhibition” value is reported as -9.97% (inactive).
With `CCN(CCC#N)c1ccc(N=Nc2c(Cl)cc([N+](=O)[O-])cc2Cl)cc1` the “activity change, negative = inhibition” value was 7.78% (inactive).
`O=c1cc(-c2ccc(O)cc2)oc2cc(O)cc(O)c12` was tested, and the Potency was “inactive”.
With `CCN(Cc1cccc(S(=O)(=O)O)c1)c1ccc(C(=C2C=CC(=[N+](CC)Cc3cccc(S(=O)(=O)[O-])c3)C=C2)c2ccccc2)cc1` the “activity change, negative = inhibition” value was -7.8% [at 42.5 µM] (inactive).
For `COc1cc(N)ccc1C`, the “activity change, negative = inhibition” value was -17.7% (inactive).
In the case of `Sc1nc(S)nc(S)n1`, the “activity change, negative = inhibition” value is reported as 8.41% [at 42.5 µM] (inactive).
For `CC(O)C#CC(C)O` (stereo not given), the “activity change, negative = inhibition” value was -6.16% (inactive).
`CN(C)c1ccc(O)c2c1C[C@H]1C[C@H]3[C@H](N(C)C)C(=O)C(C(N)=O)=C(O)[C@@]3(O)C(=O)C1=C2O` was tested, and the Potency was “inactive”.
`BrCc1cccc(Oc2ccccc2)c1` was tested, and the “activity change, negative = inhibition” value was -22.4% (inactive).
For `CCC(C)O` (stereo not given), the “activity change, negative = inhibition” value was -20.3% (inactive).
In the case of `CCCCCCCCCCCCCCCCN(C)C`, the activity change, negative = inhibition is reported as -8.88% [at 8.39 µM] (inactive).
